Among all 2,100 compounds or so, about 650 (31%) were called active. Another 16% or so got no clear call; they are omitted. The list shows a part of the results. Unmarked numbers belong to inactive results. Calls follow the shape of the dose curve; as a rule, active = well fitted inhibition curve with a large enough effect; inconclusive = small, poorly fitted or top-dose-only effect; inactive = flat fitted curve, though single readings scatter.
Potency is read from the fitted curve at half-maximal effect.

The test in a line: qHTS for inhibitors of Vif-A3G interactions: Cherry picks. Also: nearly all actives have a fitted effect of over 80% in size. As to activity, negative = fluorescence increase: % of control where 0% means no effect. The conditions noted are these: HeLa A3G-eYFP + Vif (tagged APOBEC3G with the HIV-1 protein that degrades it), 24 h; Potency: eYFP fluorescence increase; series mostly up to 36.9 µM; activity, negative = fluorescence increase: at the top concentration. The text has this: The recent discovery and characterization of host restriction factors, which provide a potent defense to invading retroviruses, has provided new targets for antiviral drug development. APOBEC3G (A3G) and APOBEC3F (A3F) are potent cytidine deaminases that block HIV-1 replication; HIV-1 expresses the Vif protein, which counteracts A3G and A3F by binding to them and inducing their proteasomal degradation. The Vif-A3G and Vif-A3F interactions provide two potential targets for development of small molecules which can interfere with the ability of Vif to degrade A3G or A3F. […] To identify inhibitors that can interfere with Vif mediated degradation of A3G and A3F, we have developed Hela cell lines that stably express A3G or A3F tagged with eYFP at the C-terminal end (A3G-eYFP or A3F-eYFP, respectively) and Vif. In the absence of an inhibitor, Vif induces degradation of A3G-eYFP and A3F-eYFP, and the cells are not fluorescent. In the presence of an inhibitor, it is expected that Vif will be unable to degrade A3G-eYFP and/or A3F-eYFP, resulting in an increase in yellow fluorescence. In this assay, Vif A3G was screened against the cherry picks ordered from the MLSMR. NIH Chemical Genomics Center [NCGC] NIH Molecular Libraries Probe Centers Network [MLPCN] MLPCN Grant: MH093245 Assay Submitter (PI): Vinay Pathak, National Cancer Institute
A3G-Vif cells were harvested from T225 flask and resuspended in phenol free OPTI-MEM medium with 5% FBS. Then 5 uL of 140,000 cells/mL resuspended cells was dispensed into each well of low base Aurora COC 1,536-well plates (black walled, clear bottom) using a Multidrop Combi dispenser. After overnight culture at 37 deg C with 5% CO2, a total of 23 nL of compounds at 5 selected concentrations from the NPC or positive control (2 mM stock of MG132) in DMSO was transferred to each well of the assay plate using a pintool (Kalypsys, San Diego, CA), and the plates were further incubated at 37 deg C with 5% CO2 for 24 hours. After that, the plates were measured on Acumen Explorer (TTP Lab Tech). The fluorescence was detected by 488 nm/Ex and […].
Turning to `CC(=O)Nc1ccc2c(c1)Cc1ccc(Cl)cc1-2`, the “activity, negative = fluorescence increase” value is -2.7% [at 46.1 µM].
Regarding `CCN1/C(=C/c2ccc3ccccc3[n+]2CC)C=Cc2ccccc21`, the Potency was 9.2 µM (active).
For `Cc1ccc(/C=N/NC(=O)c2nc3nc(C)cc(C)n3n2)cc1`, the “activity, negative = fluorescence increase” value is 11.1% [at 46.1 µM].
For the molecule `Cc1ccc(C(=O)NCCn2c(N)c(C#N)c3nc4ccccc4nc32)cc1`, the Potency is 23.1 µM (active).
On to `COC(=O)c1ccc(NC(=O)CC2Nc3cc(C)c(C)cc3NC2=O)cc1` (stereo unspecified), for which the Potency was 23.1 µM (active).
For the molecule `CC1=CC(C)(C)NC(=S)N1c1ccc2ccccc2c1`, the “activity, negative = fluorescence increase” value is -1.3%.
Same read-out and setting: next, `Cc1sc2nc(SCC(=O)N3CCOCC3)[nH]c(=O)c2c1-c1ccccc1`: 8.43% [at 46.1 µM].
Regarding `CCCCN1C(=O)/C(=C/C=C2/CC(C)(C)CN2C)SC1=S`, the “activity, negative = fluorescence increase” value was -28.2%.
Take `ClCC1NCC(c2ccccc2Cl)c2c1[nH]c1ccccc21` (stereo unspecified): the “activity, negative = fluorescence increase” value was -1.72% [at 46.1 µM].
For `O=C(Cc1nc2ccccc2[nH]c1=O)c1ccc(Cl)cc1`, the Potency is 20.6 µM (active).
On the same count and under the same terms, next, `Cc1ccc2nc(/C(C#N)=C/c3ccc(-c4cccc(Cl)c4)o3)[nH]c2c1`: 6.51 µM (active).
For the molecule `CCc1ccc(CNC(=O)Cc2ccc(NC(=O)C3=C(C)OCCS3)cc2)cc1`, the “activity, negative = fluorescence increase” value is -1.61%.
For `Cc1cc(-n2c(C)cc(C(=O)CCl)c2C)no1`, the “activity, negative = fluorescence increase” value is -5.58%.
Still for that read-out and setting: next, `O=C(NCc1cccs1)C1CCN(c2ccc(S(=O)(=O)N3CCOCC3)cc2Cl)CC1`: -2.2%; `O=C(N/N=C/c1ccc2c(c1)OCO2)c1cc(-c2ccco2)nc2ccccc12`: -4.33%.
The same measure, in the same setting: next, `CN(C)S(=O)(=O)c1ccc(N2CCCC2)c(C(=O)N2CCN(S(=O)(=O)c3ccc(F)c(F)c3)CC2)c1`: -0.607%.
Consider `Cc1cc(C)c[n+](-c2nc3ccccc3nc2[N-]S(=O)(=O)c2ccc(Br)s2)c1`, for which the Potency was 18.4 µM (active).
Still for that read-out and setting: the figure for `Cc1nnc(N2C(=O)c3cccc4c([N+](=O)[O-])ccc(c34)C2=O)s1` is 18.4 µM (active); for `CC(=O)Nc1sc(C)c(C)c1C(=O)OCC(=O)Nc1ccccc1` it is 20.6 µM (active).
Turning to `CN(/N=C/c1ccc(-c2ccc([N+](=O)[O-])cc2)o1)c1ccccc1`, the Potency is 1.64 µM (active).
As to `Cc1cc(NC(=O)CSc2nc(-c3cccs3)nc3ccccc23)no1`, the “activity, negative = fluorescence increase” value was -19.4%.
Same read-out and setting: next, `CCOc1ccccc1OCC(=O)N/N=C(\C)Cc1ccc(OC)cc1`: -7.08%.
`Cc1[nH][nH]c(=O)c1C(c1c(C)[nH][nH]c1=O)c1cn(Cc2ccccc2Cl)c2ccccc12`: the “activity, negative = fluorescence increase” value is -10.2%.
For `CN(C)c1ccc(/C=C/c2ccnc3ccc(I)cc23)cc1`, the Potency is 5.17 µM (active).
Consider `Nc1cccc(CCc2nc3cc4ccccc4cc3[nH]2)c1`, for which the “activity, negative = fluorescence increase” value was -1.81%.
Take `CCC1CCCCN1CCCNC(=O)c1ccc2c(c1)N(Cc1ccccc1F)C(=O)c1ccccc1S2(=O)=O` (stereo unspecified): the “activity, negative = fluorescence increase” value was -9.99% [at 46.1 µM].

For the origin of these results see PubChem BioAssay AID651812 (National Center for Advancing Translational Sciences (NCATS), 2012).
